Assays:
Assay in all cases: RNA Bind-n-Seq (nitrocellulose filter binding and sequencing); miR-122 guide loaded in AGO2; 60 min incubation; 30 mM Tris pH 8.0, 100 mM potassium acetate, 2 mM magnesium acetate, 0.5 mM TCEP, 0.005% NP-40, 0.01 mg/ml yeast tRNA; 3 nM AGO2-miR-122, 100 nM RNA library; 60; high values mean tight binding
Details in all cases: protein: recombinant; tags: His6 (N-terminal, pFastBac HTA)
AGO2 L192P = AGO2 L192P (Homo sapiens, UniProt Q9UKV8 1-859, L192P;S387D;S824A;S828D;S831D;S834A)
Method in brief: (§1)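 Fold enrichment is each target's read fraction divided by its read fraction in the input library. Sf9 insect cells expressed His-tagged AGO2 from baculovirus; the protein was loaded with a synthetic guide RNA and purified by Ni-NTA and a biotinylated capture oligo. The bound RNA was extracted, reverse-transcribed, barcode-amplified and sequenced on Illumina.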

AGO2 A367P = AGO2 A367P (Homo sapiens, UniProt Q9UKV8 1-859, A367P;S387D;S824A;S828D;S831D;S834A)
Method in brief: as §1

AGO2 T357M = AGO2 T357M (Homo sapiens, UniProt Q9UKV8 1-859, T357M;S387D;S824A;S828D;S831D;S834A)
Method in brief: as §1

AGO2 F182del = AGO2 F182del (Homo sapiens, UniProt Q9UKV8 1-859, S387D;S824A;S828D;S831D;S834A;del182-182)
Method in brief: as §1

Sequence of AGO2 A367P (Q9UKV8 whole entry A367P/S387D/S824A/S828D/S831D/S834A): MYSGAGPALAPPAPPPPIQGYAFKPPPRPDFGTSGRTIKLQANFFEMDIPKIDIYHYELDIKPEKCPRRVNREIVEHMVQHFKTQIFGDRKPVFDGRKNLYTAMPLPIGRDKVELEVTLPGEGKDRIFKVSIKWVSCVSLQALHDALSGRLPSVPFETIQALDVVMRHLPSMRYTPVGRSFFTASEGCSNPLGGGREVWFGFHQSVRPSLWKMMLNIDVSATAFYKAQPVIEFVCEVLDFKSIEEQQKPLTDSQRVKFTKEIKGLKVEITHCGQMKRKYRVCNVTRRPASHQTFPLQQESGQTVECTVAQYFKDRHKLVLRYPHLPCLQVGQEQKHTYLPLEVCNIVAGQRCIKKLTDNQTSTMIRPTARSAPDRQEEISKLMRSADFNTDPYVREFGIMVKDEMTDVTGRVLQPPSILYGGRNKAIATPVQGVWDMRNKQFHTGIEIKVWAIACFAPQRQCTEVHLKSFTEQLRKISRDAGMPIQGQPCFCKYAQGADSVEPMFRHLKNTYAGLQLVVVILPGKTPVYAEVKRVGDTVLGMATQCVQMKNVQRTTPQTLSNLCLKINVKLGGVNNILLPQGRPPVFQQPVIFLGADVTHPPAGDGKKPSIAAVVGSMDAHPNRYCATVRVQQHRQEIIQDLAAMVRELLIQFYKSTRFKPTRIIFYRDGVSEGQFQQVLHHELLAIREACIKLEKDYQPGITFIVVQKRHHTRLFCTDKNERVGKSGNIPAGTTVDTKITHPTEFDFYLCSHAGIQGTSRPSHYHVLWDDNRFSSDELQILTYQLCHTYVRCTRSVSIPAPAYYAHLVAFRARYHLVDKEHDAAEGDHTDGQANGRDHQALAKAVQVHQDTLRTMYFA
Sequence of AGO2 L192P (Q9UKV8 whole entry L192P/S387D/S824A/S828D/S831D/S834A): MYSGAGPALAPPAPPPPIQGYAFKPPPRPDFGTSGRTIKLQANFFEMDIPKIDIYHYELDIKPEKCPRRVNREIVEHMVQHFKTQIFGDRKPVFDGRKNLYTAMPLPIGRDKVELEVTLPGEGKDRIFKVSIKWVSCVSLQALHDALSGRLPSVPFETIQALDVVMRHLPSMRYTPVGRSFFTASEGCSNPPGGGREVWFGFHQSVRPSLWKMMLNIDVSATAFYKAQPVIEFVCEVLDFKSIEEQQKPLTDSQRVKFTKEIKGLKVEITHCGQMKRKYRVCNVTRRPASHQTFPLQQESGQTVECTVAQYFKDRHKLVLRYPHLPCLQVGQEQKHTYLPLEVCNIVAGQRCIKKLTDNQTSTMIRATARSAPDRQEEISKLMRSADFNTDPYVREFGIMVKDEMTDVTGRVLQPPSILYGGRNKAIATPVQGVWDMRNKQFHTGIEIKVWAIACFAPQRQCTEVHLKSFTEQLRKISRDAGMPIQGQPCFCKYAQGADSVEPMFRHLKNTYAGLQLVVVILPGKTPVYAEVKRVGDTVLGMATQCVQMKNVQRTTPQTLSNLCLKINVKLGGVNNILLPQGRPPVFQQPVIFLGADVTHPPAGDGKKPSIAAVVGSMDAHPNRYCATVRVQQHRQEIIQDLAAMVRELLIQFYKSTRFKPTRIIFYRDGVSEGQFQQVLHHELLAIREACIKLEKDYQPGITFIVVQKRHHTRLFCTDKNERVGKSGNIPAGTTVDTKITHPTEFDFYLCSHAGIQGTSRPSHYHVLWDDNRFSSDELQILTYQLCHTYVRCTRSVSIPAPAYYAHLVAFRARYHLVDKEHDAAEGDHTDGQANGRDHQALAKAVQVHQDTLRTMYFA
Sequence of AGO2 T357M (Q9UKV8 whole entry T357M/S387D/S824A/S828D/S831D/S834A): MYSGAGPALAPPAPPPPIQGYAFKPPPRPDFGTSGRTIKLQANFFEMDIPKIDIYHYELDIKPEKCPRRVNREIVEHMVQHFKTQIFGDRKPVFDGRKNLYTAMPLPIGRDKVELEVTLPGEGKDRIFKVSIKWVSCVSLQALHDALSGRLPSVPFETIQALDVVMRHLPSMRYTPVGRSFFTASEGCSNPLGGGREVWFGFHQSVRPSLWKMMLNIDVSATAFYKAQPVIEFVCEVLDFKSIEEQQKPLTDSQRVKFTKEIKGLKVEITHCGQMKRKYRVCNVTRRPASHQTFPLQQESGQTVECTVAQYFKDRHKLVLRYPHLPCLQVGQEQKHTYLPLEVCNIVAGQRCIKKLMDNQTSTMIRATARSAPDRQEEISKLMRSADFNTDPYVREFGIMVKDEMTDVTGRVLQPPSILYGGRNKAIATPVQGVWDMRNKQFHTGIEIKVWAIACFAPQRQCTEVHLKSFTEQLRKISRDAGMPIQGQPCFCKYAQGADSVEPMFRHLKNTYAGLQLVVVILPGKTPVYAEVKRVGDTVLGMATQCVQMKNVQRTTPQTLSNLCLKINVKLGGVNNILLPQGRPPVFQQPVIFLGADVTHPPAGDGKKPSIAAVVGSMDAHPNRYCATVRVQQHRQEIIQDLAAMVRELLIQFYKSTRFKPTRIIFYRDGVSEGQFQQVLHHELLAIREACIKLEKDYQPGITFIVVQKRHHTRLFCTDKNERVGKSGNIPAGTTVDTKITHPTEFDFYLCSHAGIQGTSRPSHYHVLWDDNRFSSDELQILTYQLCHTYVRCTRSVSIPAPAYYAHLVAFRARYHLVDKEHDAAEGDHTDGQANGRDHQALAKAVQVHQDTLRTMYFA
Sequence of AGO2 F182del (Q9UKV8 other isoform, or with tags, fused parts or gaps S387D;S824A;S828D;S831D;S834A;del182-182): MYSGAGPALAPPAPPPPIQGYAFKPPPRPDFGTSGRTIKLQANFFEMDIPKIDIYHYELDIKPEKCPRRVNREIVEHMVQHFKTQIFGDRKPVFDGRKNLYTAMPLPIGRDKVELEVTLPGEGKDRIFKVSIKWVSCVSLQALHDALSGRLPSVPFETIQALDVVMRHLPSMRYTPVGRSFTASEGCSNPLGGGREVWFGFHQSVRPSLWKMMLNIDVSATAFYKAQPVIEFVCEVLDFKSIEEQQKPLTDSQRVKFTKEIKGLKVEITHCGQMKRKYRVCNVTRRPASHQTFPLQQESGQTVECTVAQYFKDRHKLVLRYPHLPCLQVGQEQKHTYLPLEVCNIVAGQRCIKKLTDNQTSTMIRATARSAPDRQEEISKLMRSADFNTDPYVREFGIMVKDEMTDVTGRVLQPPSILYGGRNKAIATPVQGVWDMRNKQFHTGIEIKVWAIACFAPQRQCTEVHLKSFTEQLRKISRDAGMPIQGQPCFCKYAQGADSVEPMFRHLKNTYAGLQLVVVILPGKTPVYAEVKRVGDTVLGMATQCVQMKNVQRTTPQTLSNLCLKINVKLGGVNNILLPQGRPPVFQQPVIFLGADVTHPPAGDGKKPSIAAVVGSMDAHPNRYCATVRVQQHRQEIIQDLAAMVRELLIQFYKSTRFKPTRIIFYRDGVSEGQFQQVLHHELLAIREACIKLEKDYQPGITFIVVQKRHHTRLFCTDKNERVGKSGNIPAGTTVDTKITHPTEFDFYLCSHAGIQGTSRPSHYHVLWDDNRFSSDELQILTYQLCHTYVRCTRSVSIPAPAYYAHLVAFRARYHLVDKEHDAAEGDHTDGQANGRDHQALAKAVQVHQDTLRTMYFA

B1: GCATCTTG (ssRNA)
RNA 1: GAGUUCUACAGUCCGACGAUCCCAACGCAUCUUGCACCUGGAAUUCUCGGGUGCCAA
RNA 2: UGGAGUGUGACAAUGGUGUUUG
DNA 1: GATCGTCGGACTGTAGAACTC
DNA 2: TTGGCACCCGAGAATTCCA
modifications: constant regions annealed to DNA blockers; guide miR-122 5' phosphate
AGO2 L192P
  binding signal: 0.349 fold enrichment over input
AGO2 A367P
  binding signal: 0.123 fold enrichment over input
AGO2 T357M
  binding signal: 0.425 fold enrichment over input

B2: ATGCTTTG (ssRNA)
RNA 1: GAGUUCUACAGUCCGACGAUCCCAACAUGCUUUGCACCUGGAAUUCUCGGGUGCCAA
RNA 2: UGGAGUGUGACAAUGGUGUUUG
DNA 1: GATCGTCGGACTGTAGAACTC
DNA 2: TTGGCACCCGAGAATTCCA
modifications: constant regions annealed to DNA blockers; guide miR-122 5' phosphate
AGO2 L192P
  binding signal: 0.354 fold enrichment over input
AGO2 A367P
  binding signal: 0.12 fold enrichment over input
AGO2 T357M
  binding signal: 0.455 fold enrichment over input

B3: ATGTCTCG (ssRNA)
RNA 1: GAGUUCUACAGUCCGACGAUCCCAACAUGUCUCGCACCUGGAAUUCUCGGGUGCCAA
RNA 2: UGGAGUGUGACAAUGGUGUUUG
DNA 1: GATCGTCGGACTGTAGAACTC
DNA 2: TTGGCACCCGAGAATTCCA
modifications: constant regions annealed to DNA blockers; guide miR-122 5' phosphate
AGO2 L192P
  binding signal: 0.316 fold enrichment over input
AGO2 T357M
  binding signal: 0.415 fold enrichment over input

B4: GCATTTCG (ssRNA)
RNA 1: GAGUUCUACAGUCCGACGAUCCCAACGCAUUUCGCACCUGGAAUUCUCGGGUGCCAA
RNA 2: UGGAGUGUGACAAUGGUGUUUG
DNA 1: GATCGTCGGACTGTAGAACTC
DNA 2: TTGGCACCCGAGAATTCCA
modifications: constant regions annealed to DNA blockers; guide miR-122 5' phosphate
AGO2 L192P
  binding signal: 0.358 fold enrichment over input
AGO2 A367P
  binding signal: 0.127 fold enrichment over input
AGO2 T357M
  binding signal: 0.486 fold enrichment over input

B5: ACATCTTA (ssRNA)
RNA 1: GAGUUCUACAGUCCGACGAUCCCAACACAUCUUACACCUGGAAUUCUCGGGUGCCAA
RNA 2: UGGAGUGUGACAAUGGUGUUUG
DNA 1: GATCGTCGGACTGTAGAACTC
DNA 2: TTGGCACCCGAGAATTCCA
modifications: constant regions annealed to DNA blockers; guide miR-122 5' phosphate
AGO2 L192P
  binding signal: 0.519 fold enrichment over input
AGO2 A367P
  binding signal: 0.197 fold enrichment over input
AGO2 T357M
  binding signal: 0.562 fold enrichment over input
AGO2 F182del
  binding signal: 0.33 fold enrichment over input

B6: ACATCTTG (ssRNA)
RNA 1: GAGUUCUACAGUCCGACGAUCCCAACACAUCUUGCACCUGGAAUUCUCGGGUGCCAA
RNA 2: UGGAGUGUGACAAUGGUGUUUG
DNA 1: GATCGTCGGACTGTAGAACTC
DNA 2: TTGGCACCCGAGAATTCCA
modifications: constant regions annealed to DNA blockers; guide miR-122 5' phosphate
AGO2 L192P
  binding signal: 0.386 fold enrichment over input
AGO2 A367P
  binding signal: 0.135 fold enrichment over input
AGO2 T357M
  binding signal: 0.458 fold enrichment over input

B7: ACATTCTA (ssRNA)
RNA 1: GAGUUCUACAGUCCGACGAUCCCAACACAUUCUACACCUGGAAUUCUCGGGUGCCAA
RNA 2: UGGAGUGUGACAAUGGUGUUUG
DNA 1: GATCGTCGGACTGTAGAACTC
DNA 2: TTGGCACCCGAGAATTCCA
modifications: constant regions annealed to DNA blockers; guide miR-122 5' phosphate
AGO2 L192P
  binding signal: 0.493 fold enrichment over input
AGO2 A367P
  binding signal: 0.178 fold enrichment over input
AGO2 T357M
  binding signal: 0.557 fold enrichment over input
AGO2 F182del
  binding signal: 0.309 fold enrichment over input

B8: ACGCTTCG (ssRNA)
RNA 1: GAGUUCUACAGUCCGACGAUCCCAACACGCUUCGCACCUGGAAUUCUCGGGUGCCAA
RNA 2: UGGAGUGUGACAAUGGUGUUUG
DNA 1: GATCGTCGGACTGTAGAACTC
DNA 2: TTGGCACCCGAGAATTCCA
modifications: constant regions annealed to DNA blockers; guide miR-122 5' phosphate
AGO2 L192P
  binding signal: 0.346 fold enrichment over input
AGO2 A367P
  binding signal: 0.139 fold enrichment over input
AGO2 T357M
  binding signal: 0.445 fold enrichment over input

B9: ACGTCTTG (ssRNA)
RNA 1: GAGUUCUACAGUCCGACGAUCCCAACACGUCUUGCACCUGGAAUUCUCGGGUGCCAA
RNA 2: UGGAGUGUGACAAUGGUGUUUG
DNA 1: GATCGTCGGACTGTAGAACTC
DNA 2: TTGGCACCCGAGAATTCCA
modifications: constant regions annealed to DNA blockers; guide miR-122 5' phosphate
AGO2 L192P
  binding signal: 0.319 fold enrichment over input
AGO2 A367P
  binding signal: 0.134 fold enrichment over input
AGO2 T357M
  binding signal: 0.501 fold enrichment over input

B10: ATACTCTG (ssRNA)
RNA 1: GAGUUCUACAGUCCGACGAUCCCAACAUACUCUGCACCUGGAAUUCUCGGGUGCCAA
RNA 2: UGGAGUGUGACAAUGGUGUUUG
DNA 1: GATCGTCGGACTGTAGAACTC
DNA 2: TTGGCACCCGAGAATTCCA
modifications: constant regions annealed to DNA blockers; guide miR-122 5' phosphate
AGO2 L192P
  binding signal: 0.349 fold enrichment over input
AGO2 A367P
  binding signal: 0.134 fold enrichment over input
AGO2 T357M
  binding signal: 0.504 fold enrichment over input

B11: ATGTCCCG (ssRNA)
RNA 1: GAGUUCUACAGUCCGACGAUCCCAACAUGUCCCGCACCUGGAAUUCUCGGGUGCCAA
RNA 2: UGGAGUGUGACAAUGGUGUUUG
DNA 1: GATCGTCGGACTGTAGAACTC
DNA 2: TTGGCACCCGAGAATTCCA
modifications: constant regions annealed to DNA blockers; guide miR-122 5' phosphate
AGO2 L192P
  binding signal: 0.319 fold enrichment over input
AGO2 A367P
  binding signal: 0.125 fold enrichment over input
AGO2 T357M
  binding signal: 0.416 fold enrichment over input

B12: GTACCCCG (ssRNA)
RNA 1: GAGUUCUACAGUCCGACGAUCCCAACGUACCCCGCACCUGGAAUUCUCGGGUGCCAA
RNA 2: UGGAGUGUGACAAUGGUGUUUG
DNA 1: GATCGTCGGACTGTAGAACTC
DNA 2: TTGGCACCCGAGAATTCCA
modifications: constant regions annealed to DNA blockers; guide miR-122 5' phosphate
AGO2 L192P
  binding signal: 0.358 fold enrichment over input
AGO2 A367P
  binding signal: 0.123 fold enrichment over input
AGO2 T357M
  binding signal: 0.475 fold enrichment over input

B13: GCACCTTG (ssRNA)
RNA 1: GAGUUCUACAGUCCGACGAUCCCAACGCACCUUGCACCUGGAAUUCUCGGGUGCCAA
RNA 2: UGGAGUGUGACAAUGGUGUUUG
DNA 1: GATCGTCGGACTGTAGAACTC
DNA 2: TTGGCACCCGAGAATTCCA
modifications: constant regions annealed to DNA blockers; guide miR-122 5' phosphate
AGO2 L192P
  binding signal: 0.387 fold enrichment over input
AGO2 A367P
  binding signal: 0.154 fold enrichment over input
AGO2 T357M
  binding signal: 0.503 fold enrichment over input

B14: GTACTCTG (ssRNA)
RNA 1: GAGUUCUACAGUCCGACGAUCCCAACGUACUCUGCACCUGGAAUUCUCGGGUGCCAA
RNA 2: UGGAGUGUGACAAUGGUGUUUG
DNA 1: GATCGTCGGACTGTAGAACTC
DNA 2: TTGGCACCCGAGAATTCCA
modifications: constant regions annealed to DNA blockers; guide miR-122 5' phosphate
AGO2 L192P
  binding signal: 0.332 fold enrichment over input
AGO2 A367P
  binding signal: 0.134 fold enrichment over input
AGO2 T357M
  binding signal: 0.423 fold enrichment over input

B15: ACGTTCCG (ssRNA)
RNA 1: GAGUUCUACAGUCCGACGAUCCCAACACGUUCCGCACCUGGAAUUCUCGGGUGCCAA
RNA 2: UGGAGUGUGACAAUGGUGUUUG
DNA 1: GATCGTCGGACTGTAGAACTC
DNA 2: TTGGCACCCGAGAATTCCA
modifications: constant regions annealed to DNA blockers; guide miR-122 5' phosphate
AGO2 L192P
  binding signal: 0.361 fold enrichment over input
AGO2 A367P
  binding signal: 0.128 fold enrichment over input
AGO2 T357M
  binding signal: 0.44 fold enrichment over input

B16: ATATCCTA (ssRNA)
RNA 1: GAGUUCUACAGUCCGACGAUCCCAACAUAUCCUACACCUGGAAUUCUCGGGUGCCAA
RNA 2: UGGAGUGUGACAAUGGUGUUUG
DNA 1: GATCGTCGGACTGTAGAACTC
DNA 2: TTGGCACCCGAGAATTCCA
modifications: constant regions annealed to DNA blockers; guide miR-122 5' phosphate
AGO2 L192P
  binding signal: 0.467 fold enrichment over input
AGO2 A367P
  binding signal: 0.17 fold enrichment over input
AGO2 T357M
  binding signal: 0.569 fold enrichment over input

B17: ATATCTCG (ssRNA)
RNA 1: GAGUUCUACAGUCCGACGAUCCCAACAUAUCUCGCACCUGGAAUUCUCGGGUGCCAA
RNA 2: UGGAGUGUGACAAUGGUGUUUG
DNA 1: GATCGTCGGACTGTAGAACTC
DNA 2: TTGGCACCCGAGAATTCCA
modifications: constant regions annealed to DNA blockers; guide miR-122 5' phosphate
AGO2 L192P
  binding signal: 0.351 fold enrichment over input
AGO2 A367P
  binding signal: 0.124 fold enrichment over input
AGO2 T357M
  binding signal: 0.398 fold enrichment over input

B18: GTACTTCG (ssRNA)
RNA 1: GAGUUCUACAGUCCGACGAUCCCAACGUACUUCGCACCUGGAAUUCUCGGGUGCCAA
RNA 2: UGGAGUGUGACAAUGGUGUUUG
DNA 1: GATCGTCGGACTGTAGAACTC
DNA 2: TTGGCACCCGAGAATTCCA
modifications: constant regions annealed to DNA blockers; guide miR-122 5' phosphate
AGO2 L192P
  binding signal: 0.351 fold enrichment over input
AGO2 A367P
  binding signal: 0.13 fold enrichment over input
AGO2 T357M
  binding signal: 0.538 fold enrichment over input

B19: ACATTTTG (ssRNA)
RNA 1: GAGUUCUACAGUCCGACGAUCCCAACACAUUUUGCACCUGGAAUUCUCGGGUGCCAA
RNA 2: UGGAGUGUGACAAUGGUGUUUG
DNA 1: GATCGTCGGACTGTAGAACTC
DNA 2: TTGGCACCCGAGAATTCCA
modifications: constant regions annealed to DNA blockers; guide miR-122 5' phosphate
AGO2 L192P
  binding signal: 0.41 fold enrichment over input
AGO2 A367P
  binding signal: 0.143 fold enrichment over input
AGO2 T357M
  binding signal: 0.537 fold enrichment over input

B20: ATACTTCG (ssRNA)
RNA 1: GAGUUCUACAGUCCGACGAUCCCAACAUACUUCGCACCUGGAAUUCUCGGGUGCCAA
RNA 2: UGGAGUGUGACAAUGGUGUUUG
DNA 1: GATCGTCGGACTGTAGAACTC
DNA 2: TTGGCACCCGAGAATTCCA
modifications: constant regions annealed to DNA blockers; guide miR-122 5' phosphate
AGO2 L192P
  binding signal: 0.406 fold enrichment over input
AGO2 A367P
  binding signal: 0.138 fold enrichment over input
AGO2 T357M
  binding signal: 0.509 fold enrichment over input

B21: ACATTTCG (ssRNA)
RNA 1: GAGUUCUACAGUCCGACGAUCCCAACACAUUUCGCACCUGGAAUUCUCGGGUGCCAA
RNA 2: UGGAGUGUGACAAUGGUGUUUG
DNA 1: GATCGTCGGACTGTAGAACTC
DNA 2: TTGGCACCCGAGAATTCCA
modifications: constant regions annealed to DNA blockers; guide miR-122 5' phosphate
AGO2 L192P
  binding signal: 0.421 fold enrichment over input
AGO2 A367P
  binding signal: 0.151 fold enrichment over input
AGO2 T357M
  binding signal: 0.514 fold enrichment over input

B22: ATACCTCG (ssRNA)
RNA 1: GAGUUCUACAGUCCGACGAUCCCAACAUACCUCGCACCUGGAAUUCUCGGGUGCCAA
RNA 2: UGGAGUGUGACAAUGGUGUUUG
DNA 1: GATCGTCGGACTGTAGAACTC
DNA 2: TTGGCACCCGAGAATTCCA
modifications: constant regions annealed to DNA blockers; guide miR-122 5' phosphate
AGO2 L192P
  binding signal: 0.339 fold enrichment over input
AGO2 A367P
  binding signal: 0.127 fold enrichment over input
AGO2 T357M
  binding signal: 0.409 fold enrichment over input
